About 13,000 (27%) of roughly 48,000 compounds showed an effect of 50% or more. The list shows a part of the results.
Test system: Wolbachia pipientis
Test: Anti-Wolbachia Cell-Based Screen
Format: functional
Parameters: scale not given: in the data most compounds retested in dose-response had high values
Conditions: 5 µM

In order of falling “Percent Effect” value:
1. CCc1nnc(Nc2cc(C)nc(C3CCN(c4ccncn4)C3)n2)s1 (centres undefined)  171.2%
2. CCc1nnc(Nc2cc(C)nc(C3CCN(c4ncccn4)C3)n2)s1 (centres undefined)  164.2%
3. Cc1cc(C)nc(C2CCN(c3ccncn3)C2)n1 (centres undefined)  136%
4. CCc1nnc(Nc2cc(C)nc(C3CCN(c4cnccn4)C3)n2)s1 (centres undefined)  134.1%
5. c1ccc(-c2nc(CN3CCOC(Cn4cncn4)C3)cs2)cc1 (centres undefined)  125.5%
6. CCOc1ccc(NC(=O)C2OC(c3cccs3)=NN2C(C)=O)cc1 (centres undefined)  122.8%
7. CC(=O)N1N=C(c2cccs2)OC1C(=O)Nc1ccc(C)cc1 (centres undefined)  119.7%
8. Cc1nc2cc(C(=O)N3CCCC(n4ccnc4)C3)ccc2n1C (centres undefined)  116.9%
9. COc1ccc(NC(=O)C2OC(c3cccs3)=NN2C(C)=O)cc1 (centres undefined)  116.4%
10. Cn1cc(-c2nc(CN3CCOC(Cn4cncn4)C3)cs2)cn1 (centres undefined)  113.5%
11. COCCN1C(=O)CC(c2cccnc2)C12CCN(C)CC2 (centres undefined)  113.4%
12. CNC(=O)C1CN(C(=O)c2ccncc2)CCN(S(C)(=O)=O)C1 (centres undefined)  113%
13. CCC(=O)N1CCC2(CC1)C(c1cccnc1)CC(=O)N2CCOC.O=C(O)C(F)(F)F (centres undefined)  110.5%
14. Cc1nccn1C1CCCN(C(=O)c2ccc3c(c2)nc(C)n3C)C1 (centres undefined)  109.3%
15. CN(C)CCO[C@H]1CN(CC2CC2)[C@@H]2CCCO[C@H]12.O=C(O)C(F)(F)F.O=C(O)C(F)(F)F  109%
16. COCCN1C(=O)CC(c2cccnc2)C12CCN(C(=O)C1CC1)CC2.O=C(O)C(F)(F)F (centres undefined)  106.6%
17. CCOc1cccc(COC(=O)c2cc(C)on2)n1  106.6%
18. O=C(O)C(F)(F)F.O=C(O)C(F)(F)F.c1cc(CN2C[C@@H]3OCCN(CC4CC4)[C@@H]3C2)n[nH]1  105.8%
19. CC(=O)N1N=C(c2cccs2)OC1C(=O)Nc1ccccc1 (centres undefined)  103.8%
20. CNC(=O)C1CN(C(=O)c2cccs2)CCN(S(C)(=O)=O)C1 (centres undefined)  103.3%
21. CNC(=O)C1CN(C(=O)c2cccnc2)CCN(S(C)(=O)=O)C1 (centres undefined)  102.1%
22. CCO[C@H]1CN(CC2CCOCC2)[C@@H]2CCCO[C@H]12.O=C(O)C(F)(F)F  93.44%
23. CCOc1cccc(NC(=O)c2cc(C)on2)n1  91.67%
24. COCCN1CCO[C@H]2CN(Cc3cc[nH]n3)C[C@H]21.O=C(O)C(F)(F)F.O=C(O)C(F)(F)F  90.56%
25. CCOc1cccc(NC(=O)c2cnc(C)cn2)n1  87.8%
26. CCOc1cccc(NC(=O)c2cc[nH]n2)n1  87.66%
27. COc1cc(N2CCCC(c3nccn3Cc3ccncc3)C2)ncn1 (centres undefined)  26.87%
28. CCc1nc(C2CCCN(c3ncccn3)C2)no1 (centres undefined)  22.68%
29. CCc1noc(CN(C)C(=O)C2COc3ccccc3C2)n1 (centres undefined)  19.12%
30. Cn1cc(-c2nc(CN3CCOC(Cn4cccn4)C3)cs2)cn1 (centres undefined)  14.65%
31. CCN1C(=O)CC(c2cnn(C)c2)C12CCN(C(=O)c1ccc[nH]1)CC2 (centres undefined)  13.05%
32. CC(C(=O)NC1CC1)S(=O)(=O)Cc1noc(C(C)(C)C)n1 (centres undefined)  12.74%
33. CCOc1ccc(N(CCC#N)C(=O)c2ccnc(SC)c2)cc1  9.969%
34. CCc1nc(CC(=O)N2CCN(c3cnccn3)CC2)cs1  8.255%
35. CCc1nc(C)c([C@H]2CN(C)C[C@@H]2C(=O)Nc2ccc(OC)cc2)[nH]1  7.798%
36. Cc1ccccc1OCCC(=O)N1CCc2nc(C)n(C)c(=O)c2CC1  7.029%
37. CCc1nnc(CNC2CCN(c3ncnc4c(C)csc34)CC2)s1  6.605%
38. CCc1cc(N2CCN(c3cnccn3)CC2)n2nc(C)c(C)c2n1  6.49%
39. CC(C)c1ccc(OCCC(=O)N(C)C)cc1  6.13%
40. c1cnc(N2CCC(C3CCN(CCCn4cccn4)C3)CC2)nc1 (centres undefined)  5.409%
41. COc1ccc(CC(C)(O)CNC(=O)Cc2cccs2)cc1 (centres undefined)  5.181%
42. CCc1ccc(NC(=O)C2OC(c3cccs3)=NN2C(C)=O)cc1 (centres undefined)  3.495%
43. COC(CNC(=O)c1cc(C)on1)c1ccccc1C (centres undefined)  2.502%
44. Cc1ccc(NC(=O)c2cc(S(=O)(=O)N3CCCCC3)c[nH]2)cc1F  1.173%
45. COCCN(Cc1cccnc1)c1nc(C)nc2oc(C)nc12  1.02%
46. O=C(Nc1ccccc1)C1CN(Cc2cccs2)CC12CCOCC2 (centres undefined)  0.5273%
47. CCOc1ccc(NC(=O)c2cccc(OC)c2OC)cc1  0.2949%
48. c1cnc(-c2nc(CN3CCOC(Cn4cncn4)C3)cs2)nc1 (centres undefined)  0%
49. CC(C)n1ncc2cc(NC(=O)N3CCC(N4CCCC4)C3)cnc21 (centres undefined)  -0.151%
50. O=C(Nc1ccccc1)C1CN(C(=O)c2cccs2)CC12CCOCC2 (centres undefined)  -0.3117%
51. CCC(C)N(Cc1cccnc1)C(=O)CCSC (centres undefined)  -1.177%
52. CCO[C@@H]1CN(Cc2scnc2C)[C@@H]2CCCO[C@@H]21.O=C(O)C(F)(F)F.O=C(O)C(F)(F)F  -1.893%
53. Cc1ccc(-c2noc(CN3CCOC(Cn4cncn4)C3)n2)cc1 (centres undefined)  -2.106%
54. CCN1CCN(C(=O)c2ccc3c(c2)CCCN3)[C@H]2CS(=O)(=O)C[C@H]21  -2.171%
55. CN(C)C(=O)CO[C@H]1CN(Cc2ccc(F)cc2)[C@@H]2CCCO[C@H]12.O=C(O)C(F)(F)F  -2.214%
56. CC(C)c1nc(/C=C/c2cnn(-c3ccccc3)c2)ncc1C(=O)O  -2.711%
57. CS(=O)(=O)NC[C@H]1OC[C@@H]2CCN(C(=O)c3cccnc3)C[C@@H]21  -2.955%
58. COc1ccc(C(=O)Nc2nncs2)cn1  -3.004%
59. Clc1cccc2c3c([nH]c12)CCN(Cc1cc2n(n1)CCCNC2)C3  -3.179%
60. F[C@@H]1CN(Cc2ccccc2)C[C@@H]1OCc1nc2ccccc2[nH]1  -3.249%
61. O=C(Nc1cc(C2CCOCC2)[nH]n1)c1cc[nH]n1  -3.397%
62. CCC1CN(C(=O)c2ccccc2N2CCCC2)CCN1C(C)C (centres undefined)  -3.455%
63. NC(=O)c1cccc(CC2CCN(C(=O)CCc3cccc(F)c3)C2)c1 (centres undefined)  -3.46%
64. CN(C)C(=O)CO[C@@H]1CN(Cc2ccccc2F)[C@@H]2CCCO[C@@H]21.O=C(O)C(F)(F)F  -3.753%
65. CCCNC(=O)C[C@@H]1CCN(C(=O)c2cccnc2)C[C@@H]1CC  -4.226%
66. Cc1nc2cc(C(=O)N3CCCC(n4cncn4)C3)ccc2n1C (centres undefined)  -4.268%
67. CCOc1cccc(COC(=O)c2cc(Cl)ccn2)n1  -4.3%
68. CCOc1cccc(COC(=O)c2cscn2)n1  -4.907%
69. O=C(O)C(F)(F)F.O=C(O)C(F)(F)F.O=C(O)C(F)(F)F.c1coc(CN2C[C@@H]3OCCN(CCN4CCCC4)[C@@H]3C2)c1  -5.292%
70. Cc1ccsc1[C@@H]1CCN(C(=O)Cc2ccc(O)cc2)C[C@H]1O  -5.599%
71. CC(Cc1cccc(F)c1)C(=O)NS(=O)(=O)c1ccc(F)cc1 (centres undefined)  -6.109%
72. CNS(=O)(=O)c1ccc(C(=O)N2CCCC(n3cccn3)C2)cc1 (centres undefined)  -7.031%
73. O=C(O)C(F)(F)F.O=C(O)C(F)(F)F.c1csc(CN2C[C@@H]3OCCN(CC4CCCO4)[C@@H]3C2)c1 (some centres undefined)  -7.067%
74. CCCN(CC1CC1)C(=O)Cn1ccccc1=O  -7.373%
75. COCCN1CCO[C@H]2CN(C(=O)c3cccs3)C[C@H]21.O=C(O)C(F)(F)F  -7.528%
76. O=C(NCCCN1CCC(OC2CCCCC2)CC1)C1CCCC1  -7.761%
77. Cc1noc(C)c1CN1C(=O)[C@H]2CC[C@@H]1CN(Cc1ccc(Cl)cc1)C2  -8.21%
78. O=C(O)C[C@@H]1CCN(C(=O)c2cccs2)C[C@@H]1CCN1CCCCC1  -8.603%
79. CN(C)c1cc(C(=O)N2CCN(S(C)(=O)=O)CC2)ccn1  -8.698%
80. CSCCC1c2nc[nH]c2CCN1Cc1ccccc1C#N (centres undefined)  -9.025%
81. CCc1nnc(Nc2cccc(C3CCN(CCO)CC3)n2)s1  -9.2%
82. Fc1ccccc1CN1C[C@H](OCC2CCOCC2)[C@H]2OCCC[C@H]21.O=C(O)C(F)(F)F  -9.213%
83. CCOc1cccc(COC(=O)c2ccc(F)cn2)n1  -9.322%
84. O=C(O)C(F)(F)F.O=C(O)C(F)(F)F.O=C(O)C(F)(F)F.c1cnc(N2CCN(C3CCC[C@@H]4CN(CC5CC5)C[C@H]34)CC2)nc1 (some centres undefined)  -9.573%
85. CCOc1cccc(COC(=O)c2ccc(Cl)cn2)n1  -10.12%
86. O=C(O)C(F)(F)F.c1cnc(N2CCO[C@H]3CN(Cc4cc[nH]n4)C[C@H]32)cn1  -10.59%
87. CCN1C(=O)CC(c2cccnc2)C12CCN(c1ncc(F)cn1)CC2 (centres undefined)  -11.62%
88. Cc1ccc(C2CSCCN2C(=O)C2=CCCC2)o1 (centres undefined)  -12.79%
89. CCCc1ccc(S(=O)(=O)NCCNC(=O)c2ccoc2)cc1  -13.27%
90. Cn1ccnc1COc1ccc(NC(=O)C2CCCO2)cc1 (centres undefined)  -13.75%
91. CCN1C(=O)CC(c2ccccc2)C12CCN(c1ncc(C)cn1)CC2 (centres undefined)  -13.83%
92. CCOc1cccc(NC(=O)c2cscn2)n1  -16.65%
93. Cc1ccccc1N1CCCN(c2ccncn2)CC1  -18.24%
94. CC(C)C1CN(C(=O)c2cccs2)CCS1 (centres undefined)  -18.38%
95. O=C(O)CSc1nnc(-c2ccn[nH]2)n1-c1ccccc1Cl  -20.89%
96. COCCC1(CNC(=O)NCC2CN(C)CCN2C)CCC1 (centres undefined)  -22.96%
97. Cc1nccn1CCC1CCN(c2ccncn2)CC1  -24.71%
98. Cc1cc(CNC(=O)[C@H]2CCCCN2C(=O)OC(C)(C)C)on1  -34.39%
99. CCOc1cccc(NC(=O)Cc2cccc(O)c2)n1  -45.48%

Reference: ChEMBL document CHEMBL3988442, “University of Dundee, Small-Polar-MMV Screening Library” (2021)
